What was measured:
Assay in all cases: DAPPL (digital affinity profiling via proximity ligation, sequencing); 10 mM Tris-HCl pH 7.5, 50 mM NaCl, 1 mM DTT, 4% glycerol, room temperature, 30 min; GST-TFs on glutathione beads, 16-mer random dsDNA library, 0.1% formaldehyde crosslink after washing; high values mean tight binding
Conditions in all cases: protein: recombinant; tags: N-terminal GST; dsDNA, one strand shown
ERF = molecular target: T1, ERF (Homo sapiens, UniProt P50548 1-548)
T1 sequence: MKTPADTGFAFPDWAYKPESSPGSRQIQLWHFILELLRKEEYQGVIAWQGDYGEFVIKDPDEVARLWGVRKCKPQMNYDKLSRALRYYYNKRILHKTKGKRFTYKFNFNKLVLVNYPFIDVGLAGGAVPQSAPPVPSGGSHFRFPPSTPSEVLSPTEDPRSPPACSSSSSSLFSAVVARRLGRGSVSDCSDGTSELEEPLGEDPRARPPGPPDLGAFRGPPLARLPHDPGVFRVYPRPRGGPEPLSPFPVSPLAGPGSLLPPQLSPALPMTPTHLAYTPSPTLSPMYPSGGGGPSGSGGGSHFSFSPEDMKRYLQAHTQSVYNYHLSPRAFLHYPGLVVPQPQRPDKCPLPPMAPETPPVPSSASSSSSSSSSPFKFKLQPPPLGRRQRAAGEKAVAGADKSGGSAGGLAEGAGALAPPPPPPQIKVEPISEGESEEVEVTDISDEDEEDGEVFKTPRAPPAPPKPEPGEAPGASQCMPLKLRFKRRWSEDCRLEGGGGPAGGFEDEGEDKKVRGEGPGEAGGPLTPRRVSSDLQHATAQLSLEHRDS
In short: (§1)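 Each value of binding signal is a hexamer's read frequency for a factor divided by the same hexamer's frequency in the tag-only sample. Barcoded, bead-captured GST fusions of human transcription factors made in yeast were pooled with that sample and incubated with 200 nmole of a random double-stranded 16-mer DNA library in Tris/NaCl/DTT/glycerol buffer at room temperature for 30 min. Washing, 0.1% formaldehyde crosslinking, proximity ligation, PCR and Illumina NextSeq500 sequencing followed.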

ETV3L = molecular target: T2, ETV3L (Homo sapiens, UniProt Q6ZN32 1-361)
T2 sequence: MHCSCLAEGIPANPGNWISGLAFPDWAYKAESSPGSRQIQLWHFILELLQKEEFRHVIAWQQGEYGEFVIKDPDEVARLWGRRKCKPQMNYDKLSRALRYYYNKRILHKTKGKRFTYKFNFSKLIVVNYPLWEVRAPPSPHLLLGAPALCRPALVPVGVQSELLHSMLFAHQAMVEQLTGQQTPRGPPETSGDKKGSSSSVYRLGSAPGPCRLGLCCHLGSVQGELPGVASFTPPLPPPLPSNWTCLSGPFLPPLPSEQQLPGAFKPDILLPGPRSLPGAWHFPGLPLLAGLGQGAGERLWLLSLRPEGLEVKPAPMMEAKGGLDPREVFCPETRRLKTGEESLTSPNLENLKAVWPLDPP
In short: as §1

ETS2 = molecular target: T3, ETS2 (Homo sapiens, UniProt P15036 1-469)
T3 sequence: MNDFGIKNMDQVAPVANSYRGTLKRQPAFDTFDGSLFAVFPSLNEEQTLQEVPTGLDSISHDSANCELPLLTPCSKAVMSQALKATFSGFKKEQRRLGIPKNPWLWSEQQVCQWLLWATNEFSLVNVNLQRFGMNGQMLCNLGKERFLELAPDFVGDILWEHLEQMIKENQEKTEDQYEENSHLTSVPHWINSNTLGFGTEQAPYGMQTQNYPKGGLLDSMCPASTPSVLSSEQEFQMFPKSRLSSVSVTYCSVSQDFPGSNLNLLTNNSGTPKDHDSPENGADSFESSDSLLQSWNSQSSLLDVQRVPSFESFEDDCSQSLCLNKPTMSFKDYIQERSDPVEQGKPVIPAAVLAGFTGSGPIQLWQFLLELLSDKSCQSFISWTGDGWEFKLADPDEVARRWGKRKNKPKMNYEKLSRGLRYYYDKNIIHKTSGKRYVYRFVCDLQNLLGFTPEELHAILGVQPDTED
In short: as §1

SPDEF = molecular target: T4, SPDEF (Homo sapiens, UniProt O95238 1-335)
T4 sequence: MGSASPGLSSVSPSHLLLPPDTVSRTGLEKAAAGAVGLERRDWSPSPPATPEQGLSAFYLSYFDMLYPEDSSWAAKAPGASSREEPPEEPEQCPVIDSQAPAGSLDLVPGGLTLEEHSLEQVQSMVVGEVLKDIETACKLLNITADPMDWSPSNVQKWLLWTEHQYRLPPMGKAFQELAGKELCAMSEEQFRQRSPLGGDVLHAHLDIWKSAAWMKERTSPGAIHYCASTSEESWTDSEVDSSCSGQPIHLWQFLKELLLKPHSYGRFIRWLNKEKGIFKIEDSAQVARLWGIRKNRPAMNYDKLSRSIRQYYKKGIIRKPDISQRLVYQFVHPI
In short: as §1

ETV7 = molecular target: T5, ETV7 (Homo sapiens, UniProt Q9Y603 1-341)
T5 sequence: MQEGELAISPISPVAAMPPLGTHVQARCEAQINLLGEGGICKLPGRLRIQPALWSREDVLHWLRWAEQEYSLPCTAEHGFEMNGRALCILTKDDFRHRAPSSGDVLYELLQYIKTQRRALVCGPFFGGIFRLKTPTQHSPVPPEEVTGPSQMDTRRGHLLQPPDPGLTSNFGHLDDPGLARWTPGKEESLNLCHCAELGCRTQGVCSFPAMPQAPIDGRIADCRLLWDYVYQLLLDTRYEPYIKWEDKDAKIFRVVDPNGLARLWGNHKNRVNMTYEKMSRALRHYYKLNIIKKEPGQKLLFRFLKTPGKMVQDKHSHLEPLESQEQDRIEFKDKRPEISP
In short: as §1

ELF5 = molecular target: T6, ELF5 (Homo sapiens, UniProt Q9UKW6-2 1-255)
T6 sequence: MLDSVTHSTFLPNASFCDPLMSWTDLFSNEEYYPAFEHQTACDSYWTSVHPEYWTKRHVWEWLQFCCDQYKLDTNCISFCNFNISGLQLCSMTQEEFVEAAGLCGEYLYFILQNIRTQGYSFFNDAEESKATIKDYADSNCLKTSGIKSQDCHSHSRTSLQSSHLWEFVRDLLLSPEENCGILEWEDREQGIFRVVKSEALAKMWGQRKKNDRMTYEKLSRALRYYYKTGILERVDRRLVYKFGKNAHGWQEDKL
In short: as §1

ETV3 = molecular target: T7, ETV3 (Homo sapiens, UniProt P41162-2 1-143)
T7 sequence: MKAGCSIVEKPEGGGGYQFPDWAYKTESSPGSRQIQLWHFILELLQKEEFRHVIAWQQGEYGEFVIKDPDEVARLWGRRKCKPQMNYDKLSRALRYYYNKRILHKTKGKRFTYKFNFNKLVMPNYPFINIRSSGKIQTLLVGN
In short: as §1

ETV6 = ETV6 (Homo sapiens, UniProt P41212 1-452)
In short: as §1

Sequence of ETV6 (P41212 whole entry): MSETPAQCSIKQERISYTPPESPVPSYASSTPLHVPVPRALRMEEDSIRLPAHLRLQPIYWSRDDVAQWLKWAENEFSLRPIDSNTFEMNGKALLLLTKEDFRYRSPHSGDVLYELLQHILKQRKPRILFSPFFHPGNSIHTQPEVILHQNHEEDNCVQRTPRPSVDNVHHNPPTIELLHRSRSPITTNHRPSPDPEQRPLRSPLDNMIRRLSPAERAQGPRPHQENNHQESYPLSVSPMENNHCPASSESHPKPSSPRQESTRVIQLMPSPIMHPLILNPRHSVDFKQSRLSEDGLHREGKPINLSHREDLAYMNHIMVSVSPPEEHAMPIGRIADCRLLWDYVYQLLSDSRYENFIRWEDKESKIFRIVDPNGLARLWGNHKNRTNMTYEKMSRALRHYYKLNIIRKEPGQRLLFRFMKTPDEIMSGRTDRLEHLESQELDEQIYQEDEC

Row | Sequence | binding signal (ERF) | binding signal (ETV3L) | binding signal (ETS2) | binding signal (SPDEF) | binding signal (ETV7) | binding signal (ELF5) | binding signal (ETV3) | binding signal (ETV6)
1 | CAACTC | 1.26 fold enrichment (6-mer frequency, TF over GST control) | 1.22 fold enrichment (6-mer frequency, TF over GST control) | 1.26 fold enrichment (6-mer frequency, TF over GST control) | 1.36 fold enrichment (6-mer frequency, TF over GST control) | 1.12 fold enrichment (6-mer frequency, TF over GST control) | 1.16 fold enrichment (6-mer frequency, TF over GST control) | 1.31 fold enrichment (6-mer frequency, TF over GST control) | 1.29 fold enrichment (6-mer frequency, TF over GST control)
2 | TGAATG | 1.14 fold enrichment (6-mer frequency, TF over GST control) | 1.2 fold enrichment (6-mer frequency, TF over GST control) | 1.25 fold enrichment (6-mer frequency, TF over GST control) | 1.28 fold enrichment (6-mer frequency, TF over GST control) | 1.21 fold enrichment (6-mer frequency, TF over GST control) | 1.21 fold enrichment (6-mer frequency, TF over GST control) | 1.2 fold enrichment (6-mer frequency, TF over GST control) | 1.22 fold enrichment (6-mer frequency, TF over GST control)
3 | TGCGCA | 1.11 fold enrichment (6-mer frequency, TF over GST control) | 1.11 fold enrichment (6-mer frequency, TF over GST control) | 1.18 fold enrichment (6-mer frequency, TF over GST control) | 1.02 fold enrichment (6-mer frequency, TF over GST control) | 1.03 fold enrichment (6-mer frequency, TF over GST control) | 1.06 fold enrichment (6-mer frequency, TF over GST control) | 1.14 fold enrichment (6-mer frequency, TF over GST control) | 1.07 fold enrichment (6-mer frequency, TF over GST control)
4 | TCAAGG | 1.09 fold enrichment (6-mer frequency, TF over GST control) | 1.03 fold enrichment (6-mer frequency, TF over GST control) | 1.04 fold enrichment (6-mer frequency, TF over GST control) | 1.12 fold enrichment (6-mer frequency, TF over GST control) | 1.17 fold enrichment (6-mer frequency, TF over GST control) | 1.14 fold enrichment (6-mer frequency, TF over GST control) | 1.12 fold enrichment (6-mer frequency, TF over GST control) | 1.14 fold enrichment (6-mer frequency, TF over GST control)
5 | CCTCGT | 1.23 fold enrichment (6-mer frequency, TF over GST control) | 1.2 fold enrichment (6-mer frequency, TF over GST control) | 1.25 fold enrichment (6-mer frequency, TF over GST control) | 1.19 fold enrichment (6-mer frequency, TF over GST control) | 1.17 fold enrichment (6-mer frequency, TF over GST control) | 1.4 fold enrichment (6-mer frequency, TF over GST control) | 1.27 fold enrichment (6-mer frequency, TF over GST control) | 1.23 fold enrichment (6-mer frequency, TF over GST control)
6 | CACCAT | 1.12 fold enrichment (6-mer frequency, TF over GST control) | 1.16 fold enrichment (6-mer frequency, TF over GST control) | 1.08 fold enrichment (6-mer frequency, TF over GST control) | 1.02 fold enrichment (6-mer frequency, TF over GST control) | 1.15 fold enrichment (6-mer frequency, TF over GST control) | 1.1 fold enrichment (6-mer frequency, TF over GST control) | 1.05 fold enrichment (6-mer frequency, TF over GST control) | 1.04 fold enrichment (6-mer frequency, TF over GST control)
7 | CGAAGC | 1.38 fold enrichment (6-mer frequency, TF over GST control) | 1.2 fold enrichment (6-mer frequency, TF over GST control) | 1.33 fold enrichment (6-mer frequency, TF over GST control) | 1.18 fold enrichment (6-mer frequency, TF over GST control) | 1.44 fold enrichment (6-mer frequency, TF over GST control) | 1.19 fold enrichment (6-mer frequency, TF over GST control) | 1.34 fold enrichment (6-mer frequency, TF over GST control) | 1.14 fold enrichment (6-mer frequency, TF over GST control)
8 | ATCTGT | 1.21 fold enrichment (6-mer frequency, TF over GST control) | 1.2 fold enrichment (6-mer frequency, TF over GST control) | 1.22 fold enrichment (6-mer frequency, TF over GST control) | 1.17 fold enrichment (6-mer frequency, TF over GST control) | 1.21 fold enrichment (6-mer frequency, TF over GST control) | 1.2 fold enrichment (6-mer frequency, TF over GST control) | 1.11 fold enrichment (6-mer frequency, TF over GST control) | 1.12 fold enrichment (6-mer frequency, TF over GST control)
9 | CGTCTC | 1.49 fold enrichment (6-mer frequency, TF over GST control) | 1.71 fold enrichment (6-mer frequency, TF over GST control) | 1.58 fold enrichment (6-mer frequency, TF over GST control) | 1.35 fold enrichment (6-mer frequency, TF over GST control) | 1.44 fold enrichment (6-mer frequency, TF over GST control) | 1.38 fold enrichment (6-mer frequency, TF over GST control) | 1.48 fold enrichment (6-mer frequency, TF over GST control) | 1.46 fold enrichment (6-mer frequency, TF over GST control)

— paper PMC7862700, “An all-to-all approach to the identification of sequence-specific readers for epigenetic DNA modifications on cytosine”
